Our source for the inhibition values is PubChem BioAssay AID652257 (The Scripps Research Institute Molecular Screening Center, 2013).

About 4,800 (1.3%) of roughly 370,000 compounds were called active.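 Rule for the calls: active = inhibition above about 21% made by adding two undisclosed values (limit read from the data); inactive = the rest.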 Only a selection was taken, and actives are over-represented in it overall.

The inhibition is the drop in the measured response relative to a control, in per cent.

The assay deals with Protein arginine N-methyltransferase 1 (Homo sapiens) (UniProt Q99873). Kind of assay: PRMT1 methyltransferase inhibitors, primary screen, biochemical, fluorescence polarization (AID 652257). The settings on record: recombinant PRMT1, activity-based probe fluorescence polarization; at 2.79 µM; active compounds read high. A general note: Fluorescence polarisation rises when a labelled molecule tumbles more slowly, as on binding a larger partner.
Protein arginine N-methyltransferase 1 (Homo sapiens), sequence (Q99873 whole entry, looked up): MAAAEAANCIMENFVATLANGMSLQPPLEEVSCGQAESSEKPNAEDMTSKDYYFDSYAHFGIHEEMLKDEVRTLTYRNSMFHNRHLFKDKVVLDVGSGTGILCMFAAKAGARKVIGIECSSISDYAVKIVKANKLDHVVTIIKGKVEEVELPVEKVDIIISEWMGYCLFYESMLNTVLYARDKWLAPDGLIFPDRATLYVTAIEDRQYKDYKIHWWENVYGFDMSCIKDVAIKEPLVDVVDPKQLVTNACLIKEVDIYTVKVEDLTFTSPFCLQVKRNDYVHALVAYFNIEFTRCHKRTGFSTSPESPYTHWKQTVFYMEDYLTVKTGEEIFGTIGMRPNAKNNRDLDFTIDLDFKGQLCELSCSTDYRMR
Take `CCCOc1ccc(C(=O)C(CCC(CNCC)C(=O)c2ccc(OCCC)cc2)CNCC)cc1` (configuration not stated): the inhibition is -1.8% (inactive). For `C=CC1=C(C(=O)O)N2C(=O)[C@@H](NC(=O)/C(=N/OCC(=O)O)c3csc(N)n3)[C@H]2SC1`, the inhibition was 28.6% (active). In the case of `CC1CCCCC1NC(=O)COC(=O)Cc1ccc(Br)cc1` (configuration not stated), the inhibition is -4.22% (inactive). For the compound `Cc1ccccc1S(=O)(=O)NC(=O)C1(C)CCN1C(=O)C1(c2ccccc2)CCCC1` (configuration not stated), the inhibition is 0.03% (inactive). The result for `Cc1nnsc1C(=O)Nc1cccc(Cl)c1C` reads 2.23% (inactive); that for `COc1ccc(CNS(=O)(=O)c2ccc(NC(=O)N3CCCCC3)cc2)cc1`, -0.17% (inactive). Regarding `O=C(Cn1nc([N+](=O)[O-])nc1Br)NC1CCCCC1`, the inhibition was -3.64% (inactive). With `CSc1cccc(NC(=O)CN2C(=O)COc3ccc(S(=O)(=O)N4CCOCC4)cc32)c1`, the inhibition was -1.34% (inactive). As for `N#CCC(=O)NC(=O)NCC1CC1`, the inhibition is 1.85% (inactive). As for `COc1ccc(-c2cc(-c3nnc(SCC(=O)Nc4cccc5ccccc45)n3N)[nH]n2)cc1`, the inhibition was 2.25% (inactive). As for `Cc1ccc2nc(N3C(=O)C(O)=C(C(=O)c4ccco4)C3c3cccc(O)c3)sc2c1` (configuration not stated), the inhibition is 24% (active). The result for `Cc1cccc(NC(=O)CSc2nnc(NC(=O)CN3CCOCC3)s2)c1` reads 0.98% (inactive); that for `O=C(Nc1nc2ccc(Cl)cc2s1)c1cc(-c2ccc(Cl)cc2)nc2ccccc12`, 9% (inactive); that for `C[C@@H](NC(=O)OC(C)(C)C)c1nnc(S(=O)(=O)Cc2ccccc2)o1`, 21.3% (active). The same measure for `O=C(OC12CC3CC(CC(C3)C1)C2)c1ccc(NCc2cc(O)ccc2O)cc1`: 19.5% (inactive); for `Cc1cccnc1NC(=O)Cn1c(=O)oc2ccccc21`: 5.97% (inactive); for `CCN(C(=O)CSc1cccc[n+]1[O-])c1ccccc1`: -2.83% (inactive).

As to `S=c1[nH]nc(-c2ccco2)n1/N=C/c1ccc(Br)s1`, the inhibition is 34.3% (active). Turning to `COc1ccccc1NC(=O)CCN1CCN(c2ccc(Cl)cc2)CC1`, the inhibition is 1.94% (inactive). The result for `COc1cccc2c1C(=O)c1c(O)c3c(c(O)c1C2=O)CC(O)(C(C)=NNC(=O)c1ccc(Cl)c(Cl)c1)CC3OC1CC(N)C(O)C(C)O1` (configuration not stated) reads 179% (active). As to `CCOC(=O)[C@]12CCCC=C1N(Cc1ccc(OC)cc1)C(=O)[C@@H]2CC(=O)NCc1cccs1`, the inhibition is 7.82% (inactive). The same measure for `CC1(C)SC2c3ccccc3C(=O)N2[C@@H]1C(=O)NCc1ccco1` (some centres not stated): 2.92% (inactive); for `Cc1cccc(NC(=O)c2sc3nc(N4CCOCC4)c4c(c3c2N)CCCC4)c1`: 33% (active). The same measure for `COc1ccc(Cl)cc1NS(=O)(=O)c1cccc(C(=O)NC2CCC(O)CC2)c1` (configuration not stated): -6.68% (inactive); for `CCCC(C(=O)NCc1ccco1)N(C(=O)CNS(=O)(=O)c1ccccc1)C1CCCC1` (configuration not stated): -1.78% (inactive); for `C=CCN1[C@@H](Cc2ccccc2)COc2cccc(N3CCSCC3)c2S1(=O)=O`: 2.18% (inactive). Consider `CCOc1ccc(-n2cnnn2)cc1S(=O)(=O)N1CCC(C)CC1C` (configuration not stated), for which the inhibition was -4.54% (inactive). In the case of `CC(NCCc1ccc(S(N)(=O)=O)cc1)C(=O)NCc1ccccc1` (configuration not stated), the inhibition was -3.01% (inactive).

With `O=C(NCCCn1ccnc1)/C(=C\c1ccccc1F)NC(=O)c1ccccc1`, the inhibition is -3.1% (inactive). Take `CNC(=O)NC(=O)CSc1nnc(-c2ccc(F)cc2)n1CC1CCCO1` (configuration not stated): the inhibition is 2.71% (inactive).

Regarding `Cc1nc(N)[nH]c(=O)c1Oc1cccc(C(F)(F)F)c1`, the inhibition was -1.54% (inactive).

As to `CC1CCN(C(=O)c2ncn3c2C(=O)N[C@@H](C)C3)CC1`, the inhibition was -0.43% (inactive). The same measure for `Cc1cccc(CCNC(=O)Cn2ncc3c([nH]c4ccc(C)cc43)c2=O)c1`: -0.97% (inactive). The same measure for `CCN(CC)C(=O)c1nc[nH]c1C(=O)N(C)Cc1ccccc1`: 0.76% (inactive); for `CC1(C)CC(CNCCC(c2ccc(F)cc2)c2ccco2)CCO1` (configuration not stated): -2.86% (inactive); for `CCOc1ccc(-c2n[nH]c(=S)n2/N=C/c2cc3c(cc2[N+](=O)[O-])OCO3)cc1`: -0.65% (inactive). In the case of `c1ccc2c(c1)CSc1sccc1C2=C1CCNCC1`, the inhibition was -3.7% (inactive). Regarding `N#Cc1ccccc1OC[C@@H](O)CN1CCC(C(O)(c2ccccc2)c2ccccc2)CC1`, the inhibition is -3.45% (inactive).

With `Cc1ccc(NCc2n[nH]c(=S)n2-c2ccccc2)cc1Cl`, the inhibition is 15.4% (inactive). As to `CCN1/C(=C/C(=S)Nc2ccccc2)Sc2ccccc21`, the inhibition is 64.6% (active). With `O=c1ccc2c(-c3ccccc3S(=O)(=O)O)c3ccc(O)c(O)c3oc-2c1O`, the inhibition is 66.9% (active). In the case of `CC(=O)Oc1ccc(C(C)=O)c2c1OCCO2`, the inhibition is -0.56% (inactive). `C=C(C)C#CC(Cc1ccccc1)N(CC1CC1)/C(N)=N/C(=O)OCc1ccccc1` (configuration not stated): the inhibition was -3.31% (inactive). The result for `O=C1CCC/C(=N\NC(=O)NC2CCCCC2)C1` reads 0.8% (inactive). `CN(C)c1ccc(N/C=C/C(=O)C(F)(F)F)cc1`: the inhibition is 36.9% (active). The same measure for `COP(=O)(O)CNC(=O)OCc1ccccc1`: -3.79% (inactive). Consider `CCN(CC)CCNS(=O)(=O)c1ccc(/C=C/C(=O)O)cc1`, for which the inhibition was 4.48% (inactive). Take `O=C(Nc1ccc2cn[nH]c2c1)c1ccc(S(=O)(=O)N2CCOCC2)cc1`: the inhibition is 3.18% (inactive). The same measure for `CCOc1ccc(S(=O)(=O)N2CCC(C(=O)NCC(=O)Nc3cccc(Cl)c3C)CC2)cc1`: -4.55% (inactive); for `COc1ccc(N2C(=O)/C(=C\c3ccco3)N=C2SCC(N)=O)cc1Cl`: 25.5% (active); for `COc1c(Br)cc2c(C)c(C(=O)N3CCOCC3)oc2c1Br`: -2.82% (inactive).

`CCCCn1c(N)c(N(CCOC)C(=O)c2oc3ccc(OC)cc3c2C)c(=O)[nH]c1=O`: the inhibition was -1% (inactive). For the compound `O=C(O)/C=C/C(=O)NNc1ccc([N+](=O)[O-])cc1`, the inhibition is 59% (active). The result for `CC(=O)C1(C(=O)Nc2nccs2)CC(c2ccccc2C(F)(F)F)=NO1` (configuration not stated) reads 5.04% (inactive).

For the compound `Cc1nnc(SCc2cc(=O)[nH]c(N3CCN(Cc4ccccc4)CC3)n2)s1`, the inhibition is -2.63% (inactive).

For the compound `COC(=O)C12C=C3CC(c4ccccc4)=C3C(=O)N1Cc1[nH]c3ccccc3c1C2` (configuration not stated), the inhibition is -2.05% (inactive).

For `Nc1c(C(=O)c2cccs2)sc2nsc(SCCN3CCCCC3)c12`, the inhibition is 25.1% (active). `COCCNC(=O)C(c1ccc(C)cc1)N(C(=O)CCC(=O)Nc1ccccn1)c1cccc(C)c1` (configuration not stated): the inhibition was -0.11% (inactive). Consider `COc1ccc(N2CCN(CCNS(=O)(=O)c3ccc([N+](=O)[O-])cc3)CC2)cc1`, for which the inhibition is -4.73% (inactive). For `Fc1ccc2nc(COCc3nc4ccc(F)cc4[nH]3)[nH]c2c1`, the inhibition was -1.38% (inactive).

For the compound `COC(=O)c1ccccc1-n1cc(COC(=O)NCCc2ccccc2)nn1`, the inhibition is -0.03% (inactive).

As to `Brc1ccccc1C1Nc2cccc3cccc(c23)N1`, the inhibition was 39.4% (active). In the case of `CCC(=O)Nc1ccc2c(c1)C(=O)N(C)[C@@H]1CC[C@@H](CC(=O)NCCc3ccccc3)O[C@H]1CO2`, the inhibition is 1.16% (inactive). Take `COC(=O)c1ccc(NCc2cc(O)ccc2O)cc1`: the inhibition was 28.5% (active). As to `CC(C)(C)c1ccc(C(CC(=O)O)NS(=O)(=O)Cc2ccccc2)cc1` (configuration not stated), the inhibition is -1.05% (inactive). For `O=C(Cn1cnc2ccccc21)N/N=C/c1ccco1`, the inhibition was -1.39% (inactive). As for `COc1ccc(C2CC(c3cccs3)=NN2c2nc(C)c(C(C)=O)s2)cc1OC` (configuration not stated), the inhibition was 0.1% (inactive).

For `CCc1ccc(NC(=O)C(C)OC(=O)/C=C/c2cccc([N+](=O)[O-])c2)cc1` (configuration not stated), the inhibition is -0.43% (inactive).

For the compound `COc1ccc(/C=C2/S/C(=N/N=C3\CC4CCC3(C)C4(C)C)NC2=O)cc1` (configuration not stated), the inhibition was -3.61% (inactive).

Take `Clc1ccccc1CSc1nnc(-c2ccco2)c(-c2ccco2)n1`: the inhibition is 45.8% (active). The same measure for `COc1ccccc1S(=O)(=O)c1c(C)cc(C)[nH]c1=O`: -5.06% (inactive). `Cc1ccc(Cc2c(-c3ccc(Cl)cc3)nc3c4ccccc4ccn23)cc1`: the inhibition is -0.73% (inactive).

On to `CCn1c(C(O)c2cc(OC)ccc2OC)nc2ccccc21` (configuration not stated), for which the inhibition is -3.51% (inactive). Regarding `O=C(NCc1ccco1)C1CCCN(S(=O)(=O)c2ccc(Cl)s2)C1` (configuration not stated), the inhibition was -5.05% (inactive).

As to `CCCCn1ccnc1C(=O)c1cccc(S(=O)(=O)N2c3ccccc3CC2C)c1` (configuration not stated), the inhibition is -0.73% (inactive). The same measure for `COC(=O)[C@]12C[C@H](CC(=O)NCc3ccccc3)C(=O)N(CCc3ccc(OC)c(OC)c3)C1=C[C@H](C(C)(C)C)O[C@@H]2C`: -1.11% (inactive). The result for `CC(=O)N1C(=O)/C(=C2\SC(=S)N(NC(=O)c3ccc(O)cc3)C2=O)c2ccccc21` reads 37.7% (active); that for `CN=C1SC(C(=O)O)CC(=O)N1C` (configuration not stated), 0.87% (inactive); that for `Cc1ccc(-n2c(SCC(=O)Nc3cccc4ccccc34)nnc2-c2ccccn2)cc1`, -1.87% (inactive). The same measure for `CCc1ccccc1NC(=S)N(CCN1CCCCCC1)Cc1ccco1`: -6.03% (inactive); for `Cc1ccc(C(c2sc3nc(C)nn3c2O)N2CCN(c3ccccc3)CC2)cc1` (configuration not stated): -1.11% (inactive). For the compound `CC(=O)c1cccc(NC(=O)CN2C(=O)c3cccnc3Oc3ccc(Cl)cc32)c1`, the inhibition was 1.98% (inactive). The same measure for `CN(CC(=O)NC1CCCC1)S(=O)(=O)c1cnc[nH]1`: -5.5% (inactive). Consider `CN1[C@H](Cc2ccccc2)COc2cccc(N3CCSCC3)c2S1(=O)=O`, for which the inhibition is 6.45% (inactive).

As for `NC(=O)C[C@@H]1NC(=O)CNC(=O)c2cc([N+](=O)[O-])cc(I)c2NCCC(C(N)=O)NC1=O` (some centres not stated), the inhibition is -3.5% (inactive). `O=C1CCCCC1Sc1ccc(Cl)cc1[N+](=O)[O-]` (configuration not stated): the inhibition is 48.8% (active). The result for `COc1ccc2c(C(C)c3ccc(N)cc3)cn(C)c2c1` (configuration not stated) reads -4.35% (inactive).
